PubChem BioAssay (EPA / NIEHS)
Calls of active or inactive are those of the source. The calls were made as follows: active = hit-call score of the fitted dose curve at least 0.9, where 1 is the maximum; inactive = score below 0.9.

What was measured:
Details in all cases: mRNA level, 48 h; actives raise or lower the signal
[1] = read-out: Glutathione S-Transferase (GSTA2), GSTA2 (gene 2939); experiment: LTEA_HepaRG_GSTA2: Life Technologies and Expression Analysis (LTEA) Assay for Glutathione S-Transferase (GSTA2) using HepaRG (AID 2283497)
Outline: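 GSTA2 transcript levels came from Fluidigm TaqMan qRT-PCR normalized to three housekeeping genes, fitted in both directions against DMSO. HepaRG cultures received chemicals for 48 h in serum-free induction medium (0.5% DMSO), 8 half-log concentrations up to 100 uM, duplicate.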

[2] = read-out: Glutamate-cysteine ligase catalytic (GCLC), GCLC (gene 2729); experiment: LTEA_HepaRG_GCLC: Life Technologies and Expression Analysis (LTEA) Assay for Glutamate-cysteine ligase catalytic (GCLC) using HepaRG (AID 2283498)
Outline: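 Expression by TaqMan qRT-PCR, normalized to three housekeeping genes (ACTB, GAPDH, POLR2A), with up- or down-regulation fitted against DMSO. HepaRG cells dosed in duplicate for 48 h with 8 half-log concentrations up to 100 uM, vehicle 0.5% DMSO.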

[3] = read-out: growth arrest and DNA damage 45 (GADD45G), GADD45G (gene 10912); experiment: LTEA_HepaRG_GADD45G: Life Technologies and Expression Analysis (LTEA) Assay for growth arrest and DNA damage 45 (GADD45G) using HepaRG (AID 2283499)
Outline: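 Human hepatic HepaRG line treated 48 h with chemicals (eight concentrations, half-log steps from 100 uM); transcript induction or repression of GADD45G scored by qRT-PCR versus DMSO vehicle.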

[4] = read-out: Glutamate-cysteine ligase regulatory (GCLM), GCLM (gene 2730); experiment: LTEA_HepaRG_GCLM: Life Technologies and Expression Analysis (LTEA) Assay for Glutamate-cysteine ligase regulatory (GCLM) using HepaRG (AID 2283500)
Outline: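 HepaRG, 48 h dosing, 100 uM top, half-log x8, 0.5% DMSO vehicle. Readout: GCLM mRNA by TaqMan qRT-PCR, housekeeping-normalized (ACTB/GAPDH/POLR2A). Curves fit bidirectionally vs DMSO baseline.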

[5] = read-out: Glutathione S-transferase M3 (GSTM3), GSTM3 (gene 2947); experiment: LTEA_HepaRG_GSTM3: Life Technologies and Expression Analysis (LTEA) Assay for Glutathione S-transferase M3 (GSTM3) using HepaRG (AID 2283501)
Outline: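 Changes in GSTM3 expression, an oxidative-stress marker, were scored by bidirectional curve fitting against 0.5% DMSO vehicle. Human HepaRG cultures received chemicals for 48 h in duplicate, highest concentration 100 uM with half-log dilutions.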

[6] = read-out: Heat shock 70 kDa protein 1 (HSPA1A), gene 3303; experiment: LTEA_HepaRG_HSPA1A: Life Technologies and Expression Analysis (LTEA) Assay for Heat shock 70 kDa protein 1 (HSPA1A) using HepaRG (AID 2283502)
Outline: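 HepaRG, 48 h exposure, 8-pt half-log CRC from 100 uM in 0.5% DMSO, duplicates. Readout: TaqMan qRT-PCR of HSPA1A mRNA, housekeeping-normalized (ACTB/GAPDH/POLR2A). Bidirectional fit vs 0.5% DMSO baseline.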

[7] = read-out: Hypoxia-inducible factor 1-alpha (Homo sapiens) (UniProt Q16665); experiment: LTEA_HepaRG_HIF1A: Life Technologies and Expression Analysis (LTEA) Assay for Hypoxia-inducible factor 1 (HIF1A) Trancription factor using HepaRG (AID 2283503)
Outline: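 Gain- or loss-of-signal HIF1A mRNA changes are fitted against a DMSO baseline. HepaRG cultures receive eight concentrations, highest 100 uM, for 48 h in serum-free induction medium with 0.5% DMSO.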

[8] = read-out: 3-Hydroxy-3-Methylglutaryl-CoA Synthase 2 (HMGCS2), HMGCS2 (gene 3158); experiment: LTEA_HepaRG_HMGCS2: Life Technologies and Expression Analysis (LTEA) Assay for 3-Hydroxy-3-Methylglutaryl-CoA Synthase 2 (HMGCS2) using HepaRG (AID 2283504)
Outline: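 Expression of HMGCS2 in human HepaRG liver cells is measured by qRT-PCR 48 h after dosing (highest 100 uM, half-log series, 0.5% DMSO). Values come from bidirectional concentration-response fitting with DMSO as baseline.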

HGF (gene 3082) = experiment: LTEA_HepaRG_HGF: Life Technologies and Expression Analysis (LTEA) Assay for Hepatocyte Growth Facto (HGF) using HepaRG (AID 2283505)
Outline: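 Gain or loss of HGF mRNA in human HepaRG liver cells after 48 h chemical exposure; eight concentrations up to 100 uM with 0.5% DMSO vehicle, quantified by TaqMan qRT-PCR.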

[9] = read-out: Insulin Like Growth Factor 1 (IGF1), IGF1 (gene 3479); experiment: LTEA_HepaRG_IGF1: Life Technologies and Expression Analysis (LTEA) Assay for Insulin Like Growth Factor 1 (IGF1) using HepaRG (AID 2283506)
Outline: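 qRT-PCR readout of IGF1 mRNA, normalized to three housekeeping genes, after 48 h chemical exposure of HepaRG cells. Concentrations: 8-point half-log series, top 100 uM, 0.5% DMSO vehicle. Gain or loss fitted against DMSO baseline.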

Measured: AC50

Sequence of Hypoxia-inducible factor 1-alpha (Homo sapiens) (Q16665 whole entry, looked up): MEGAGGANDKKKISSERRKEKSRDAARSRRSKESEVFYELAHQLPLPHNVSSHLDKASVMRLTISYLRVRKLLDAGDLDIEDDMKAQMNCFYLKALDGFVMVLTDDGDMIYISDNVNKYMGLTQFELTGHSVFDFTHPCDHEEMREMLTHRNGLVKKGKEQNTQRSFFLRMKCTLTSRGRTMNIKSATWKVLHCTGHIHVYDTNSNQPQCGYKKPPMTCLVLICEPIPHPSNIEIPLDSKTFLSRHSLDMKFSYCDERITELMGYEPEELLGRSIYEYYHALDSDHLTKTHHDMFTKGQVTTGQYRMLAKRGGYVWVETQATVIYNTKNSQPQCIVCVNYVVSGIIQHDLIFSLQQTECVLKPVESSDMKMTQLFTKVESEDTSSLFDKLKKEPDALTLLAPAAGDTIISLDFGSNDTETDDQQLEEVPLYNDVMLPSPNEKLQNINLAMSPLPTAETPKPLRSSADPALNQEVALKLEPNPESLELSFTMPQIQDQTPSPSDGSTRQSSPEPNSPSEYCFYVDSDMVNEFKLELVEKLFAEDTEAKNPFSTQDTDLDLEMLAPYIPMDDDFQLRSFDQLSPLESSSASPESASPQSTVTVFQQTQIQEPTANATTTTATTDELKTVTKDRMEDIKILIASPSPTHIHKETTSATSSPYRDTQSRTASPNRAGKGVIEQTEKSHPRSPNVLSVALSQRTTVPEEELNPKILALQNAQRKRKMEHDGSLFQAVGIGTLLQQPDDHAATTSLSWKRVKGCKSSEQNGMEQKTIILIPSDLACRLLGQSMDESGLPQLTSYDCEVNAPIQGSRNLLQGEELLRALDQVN

CC[C@H](C)[C@@H](C(=O)O)n1sc2ccccc2c1=O
inactive: [1] | [2] | [3] | [4] | [5] | [6] | [8] | HGF (gene 3082) | [9]
active: [7] 0.372 µM

OCCC(F)(F)C(F)(F)C(F)(F)C(F)(F)C(F)(F)C(F)(F)F
inactive: [1] | [2] | [3] | [4] | [5] | [6] | [7] | [8] | HGF (gene 3082) | [9]

CCc1nn(C2CCCCC2)c2cc(C3(C#N)CCC(C(=O)O)CC3)ccc12 (stereo not given)
inactive: [5] | [7] | HGF (gene 3082)
active: [1] 77.1 µM | [2] 83.6 µM | [3] 85.5 µM | [4] 50 µM | [6] 12.2 µM | [8] 81.8 µM | [9] 57.3 µM

OCCC(F)(F)C(F)(F)C(F)(F)C(F)(F)C(F)(F)C(F)(F)C(F)(F)C(F)(F)F
inactive: [1] | [2] | [3] | [4] | [5] | [6] | [7] | [8] | HGF (gene 3082) | [9]

CCC(=C(c1ccc(O)cc1)c1ccc(OCCN(C)C)cc1)c1ccccc1
inactive: [1] | [2] | [4] | [5] | HGF (gene 3082)
active: [3] 93 µM | [6] 69.4 µM | [7] 83.8 µM | [8] 91.7 µM | [9] 93.4 µM

ClC1=C(Cl)C(Cl)(Cl)C(Cl)=C1Cl
inactive: [1] | [2] | [3] | [4] | [5] | [6] | [7] | [8] | HGF (gene 3082) | [9]

Cc1cc(C)c(O)c(C)c1
inactive: [1] | [2] | [3] | [4] | [5] | [6] | [7] | [8] | HGF (gene 3082) | [9]

CCCCCCCCCCCCCCCS(=O)(=O)Oc1ccccc1
inactive: [1] | [2] | [3] | [4] | [5] | [6] | [7] | [8] | HGF (gene 3082)
active: [9] 27.5 µM

CCOC(=O)CC(O)(CC(=O)OCC)C(=O)OCC
inactive: [1] | [2] | [3] | [4] | [5] | [6] | [7] | [8] | HGF (gene 3082) | [9]

Cc1cc(CCN2CCN(c3nsc4ccccc34)CC2)cc2c1NC(=O)CC2(C)C
inactive: [2] | [5] | [7] | HGF (gene 3082)
active: [1] 81.9 µM | [3] 76.8 µM | [4] 50 µM | [6] 50 µM | [8] 78 µM | [9] 70.5 µM

CCCCCCCC(=O)O
inactive: [1] | [2] | [3] | [4] | [5] | [6] | [7] | [8] | HGF (gene 3082) | [9]

CCCOc1sc(C(=O)N2CCC(c3cc(CN)ccc3F)CC2)c(C)c1Br
inactive: [1] | [2] | [3] | [4] | [5] | [6] | [7] | [8] | HGF (gene 3082) | [9]

CCc1ccc(CCOc2ccc(CC3SC(=O)NC3=O)cc2)nc1 (stereo not given)
inactive: [5] | [7] | HGF (gene 3082)
active: [1] 78.1 µM | [2] 14.2 µM | [3] 11 µM | [4] 68.3 µM | [6] 23.6 µM | [8] 85.2 µM | [9] 64.9 µM

CC(C)(C)c1ccc(O)c(C(C)(C)C)c1
inactive: [1] | [2] | [3] | [4] | [5] | [6] | [7] | [8] | HGF (gene 3082) | [9]

CCCCCCCCC(=O)O
inactive: [1] | [2] | [3] | [4] | [5] | [6] | [7] | [8] | HGF (gene 3082) | [9]

Cc1oc(-c2ccccc2)nc1CCOc1ccc(C[C@H](Nc2ccccc2C(=O)c2ccccc2)C(=O)O)cc1
inactive: [4]
active: [1] 23.4 µM | [2] 64 µM | [3] 0.0219 µM | [5] 27.9 µM | [6] 16.2 µM | [7] 30.8 µM | [8] 22.8 µM | HGF (gene 3082) 15.8 µM | [9] 12.4 µM

Nc1cccc2c(N)cccc12
active: [1] 50 µM
inactive: [2] | [3] | [4] | [5] | [6] | [7] | [8] | HGF (gene 3082) | [9]

O=[N+]([O-])c1ccc(O)cc1
inactive: [1] | [2] | [3] | [4] | [5] | [6] | [7] | [8] | HGF (gene 3082) | [9]

CC(O)CO (stereo not given)
inactive: [1] | [2] | [3] | [4] | [5] | [6] | [7] | [8] | HGF (gene 3082) | [9]

CC(C)(C)c1cc(C(C)(C)C)c(O)c(C(C)(C)C)c1
active: [8] 21 µM
inactive: [1] | [2] | [3] | [4] | [5] | [6] | [7] | HGF (gene 3082) | [9]

CCN(CC)CCNc1ccc(CNC=O)c2sc3ccc(OC)cc3c(=O)c12
active: [1] 81.8 µM | [2] 50 µM | [3] 50 µM | [6] 9.92 µM | [7] 75.5 µM | [8] 74.3 µM | [9] 85.6 µM
inactive: [4] | [5] | HGF (gene 3082)

c1ccc2cc3c(ccc4ccccc43)cc2c1
inactive: [2] | [5] | [6] | [7] | HGF (gene 3082)
active: [1] 8.52 µM | [3] 15.5 µM | [4] 38.8 µM | [8] 19.7 µM | [9] 20.1 µM

CN1CCN(c2ccccc2/C=C2\SCCN(c3ccc(Cl)c(Cl)c3)C2=O)CC1
active: [6] 71.9 µM | [8] 60.3 µM | [9] 12 µM
inactive: [1] | [2] | [3] | [4] | [5] | [7] | HGF (gene 3082)

C[C@@H]1C[C@H]2[C@@H]3CCC4=CC(=O)C=C[C@]4(C)[C@@]3(F)[C@@H](O)C[C@]2(C)[C@@]1(O)C(=O)COP(=O)(O)O
inactive: [1] | [2] | [3] | [4] | [5] | [6] | [7] | [8] | HGF (gene 3082) | [9]

CCCCC(CC)COC(=O)CCCCC(=O)OCc1ccccc1 (stereo not given)
inactive: [1] | [2] | [3] | [4] | [5] | [6] | [7] | [8] | HGF (gene 3082) | [9]

CN(C)C=O
inactive: [1] | [2] | [3] | [4] | [5] | [6] | [7] | [8] | HGF (gene 3082) | [9]

CC(C)(C)c1cccc(C(C)(C)C)c1O
inactive: [1] | [2] | [3] | [4] | [5] | [6] | [7] | [8] | HGF (gene 3082) | [9]

c1ccc2c(c1)ccc1ccccc12
inactive: [1] | [2] | [3] | [4] | [5] | [6] | [7] | [8] | HGF (gene 3082) | [9]

CC(=O)NC1(c2cccc(F)c2)CCN(CC[C@@]2(c3ccc(Cl)c(Cl)c3)CN(c3ccccc3)C(=O)CO2)CC1
active: [1] 65.1 µM | [3] 41.5 µM | [6] 27.9 µM | [9] 13.1 µM
inactive: [2] | [4] | [5] | [7] | [8] | HGF (gene 3082)

Oc1cc2ccccc2c2ccccc12
inactive: [1] | [2] | [3] | [4] | [5] | [6] | [7] | [8] | HGF (gene 3082) | [9]

OC1CCCCC1
inactive: [1] | [2] | [3] | [4] | [5] | [6] | [7] | [8] | HGF (gene 3082) | [9]
